Screens as filed in PubChem BioAssay.
SF-1 inh: inhibitors of human SF-1, primary screen, cell-based, CHO-K1, Gal4-SF-1 LBD, luciferase luminescence; 65,000 tested, 0.55% active; Steroidogenic factor 1 (Homo sapiens), Q13285; AID 525, 2006; CHO-K1 Gal4-SF-1 LBD luciferase reporter; inhibition, % at 10 µM;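 active = inhibition above the mean inhibition of all tested compounds plus 3 SD, cut at about 48% in these data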;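 also: 0% = SF-1 transfected cells with DMSO and 100% = mock-transfected cells lacking SF-1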
Target sequence (Q13285 whole entry, looked up, the tested form may be a part): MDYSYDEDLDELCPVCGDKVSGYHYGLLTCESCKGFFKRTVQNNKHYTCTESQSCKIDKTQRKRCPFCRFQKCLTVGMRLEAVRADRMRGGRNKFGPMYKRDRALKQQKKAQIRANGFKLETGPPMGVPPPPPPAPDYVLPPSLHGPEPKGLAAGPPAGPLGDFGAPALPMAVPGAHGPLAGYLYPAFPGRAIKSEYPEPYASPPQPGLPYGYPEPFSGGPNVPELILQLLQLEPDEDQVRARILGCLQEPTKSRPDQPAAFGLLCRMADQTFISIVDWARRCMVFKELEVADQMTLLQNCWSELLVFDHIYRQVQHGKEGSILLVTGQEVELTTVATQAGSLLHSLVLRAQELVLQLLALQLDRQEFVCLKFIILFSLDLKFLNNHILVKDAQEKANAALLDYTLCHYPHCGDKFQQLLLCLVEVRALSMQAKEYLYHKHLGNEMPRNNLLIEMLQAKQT
* hit, by the source's call. The full list was thinned out, with hits kept by preference.

SMILES | SF-1 inh
Cc1c(C(=O)NCc2ccco2)sc2nc(-c3ccccc3)cn12 | -52.0
Nc1ccc(-c2nc3c(Cl)cc(N)cc3[nH]2)cc1 | 55.2*
c1ccc(-n2ncc3c(N4CCCCC4)ncnc32)cc1 | 68.7*
O=C(CC1OC(=O)c2ccccc21)c1ccco1 (stereo not given) | 1.9
COCCN(CC(=O)Nc1ccc(F)cc1)S(=O)(=O)c1ccc(S(=O)(=O)N2CCCC2)cc1 | 2.7
O=C1c2ccccc2C(=O)N1CCCSc1nc2ccccc2o1 | 2.1
COc1ccc(CCNC(=O)CN2CCCc3ccccc32)cc1OC | -17.0
COc1cccc(-n2c(SCC(=O)NCCc3ccccc3)nnc2-c2ccoc2C)c1 | 8.2
Cc1nc(N2CCN(c3ccccc3)CC2)[nH]c(=O)c1Cc1cccc2ccccc12 | 52.0*
O=C(CCCC(=O)N(CC(=O)NC1CCCCC1)CC1CCCO1)Nc1ccccn1 (stereo not given) | -1.0
c1ccc(N2CCN(c3nc4cc5c(cc4s3)OCCO5)CC2)cc1 | -61.4
O=C(CN(C1CCCCC1)S(=O)(=O)c1ccc(Cl)cc1)NCCCO | -1.5
CCCOc1ccc([C@@H]2C3CN(C(=O)OCC)CC=C3C(C#N)=C(N)C2(C#N)C#N)cc1OC (stereo not given in full) | 5.9
CC(C)CNC(=O)CN(C1CCCCC1)S(=O)(=O)c1ccccc1 | 15.0
CCc1nn(CC(=O)O)c(=O)c2ccccc12 | -18.5
Cc1c(C(=O)OCCOC(C)C)[nH]c2c1C(=O)CC(C)(C)C2 | 7.7
Cn1c(SC2=CS(=O)(=O)c3ccccc32)nc2ccccc21 | 67.9*
COC(=O)C1=C(CSc2nnnn2C)NC(=O)NC1c1cc(C)ccc1C (stereo not given) | 2.9
CC1(C)CNC(=O)C=C(c2ccccc2)C1 | -0.6
c1c2c(cc3sc(N4CCOCC4)nc13)OCCO2 | 64.8*
Cc1ccc2oc(=O)c3cnn(CC(=O)NCCCOC(C)C)c3c2c1 | -3.6
O=C(NCc1cccs1)c1cc2c(s1)CCCC2 | -25.2
CC(=O)c1ccc(N2CCN(C(=O)c3cc4c(=O)n(C)c5ccccc5c4n3C)CC2)cc1 | 47.6
CC(C)Oc1ccc(/C(O)=C2/C(=O)C(=O)N(CCN(C)C)C2c2ccco2)cc1 (stereo not given) | -27.8
Cc1cc(N2CCN(c3nc4ccccc4s3)CC2)n2ncnc2n1 | 55.4*
SMILES | SF-1 inh
CCOc1ccc2nc(N3CCCCCC3)sc2c1 | -58.3
C=CCn1c(=O)[nH]c2cc(C(=O)N3CCN(c4ccc(C(C)=O)cc4)CC3)ccc2c1=O | -14.5
CC1CC(C)CN(c2ncnc3c2cnn3-c2ccc(Cl)cc2)C1 (stereo not given) | -70.8
Cc1cc(C(=O)Nc2sc3c(c2C#N)CCCC3)no1 | -71.0
O=c1c2ccccc2nnn1CSc1nnc2ccccn12 | -77.6
COc1ccc(N2CCN(CCNC(=O)CCNS(=O)(=O)c3cccs3)CC2)cc1 | -9.9
Cc1c(NC(=O)Cn2nc(C(F)(F)F)c3c2CCCC3)c(=O)n(-c2ccccc2)n1C | -4.1
O=C(c1ccc2c(c1)OCO2)N1CCN(c2ccc(F)cc2)CC1 | -7.1
COc1cccc(OC)c1NC(=O)Cc1nn(C)c(=O)c2ccccc12 | -3.1
ClC(Br)=C(n1cnc2ccccc21)n1cnc2ccccc21 | 10.1
O=C(Nc1cccc(-c2nnc(-c3ccccc3)o2)c1)c1ccc(Br)o1 | -67.0
O=C(COc1ccc(-c2ccccc2)cc1)N1CCN(C(=O)c2cccnc2)CC1 | -16.3
Cc1cc(NC(=O)CCCS(=O)(=O)c2nc(-c3cccs3)cc(C(F)(F)F)n2)no1 | 48.4*
CCCc1nc(-c2ccc(-c3ccc(F)cc3)cc2)no1 | -53.3
Cc1cc(C)cc(-n2cc3c(=O)n(C)c(=O)n(C)c3c2)c1 | -0.7
COCCCn1c(SCC(=O)Nc2ccc3c(c2)OCCO3)nnc1-c1ccoc1C | -15.2
COC(=O)c1sc(NC(=O)CSc2nnnn2-c2ccc(C)cc2C)nc1C | 21.5
Cc1ccccc1NC(=O)CSc1[nH]c(=O)cc(C)c1C#N | 0.0
Cn1c(=O)oc2cc(S(=O)(=O)N3CCC(N4CCCCC4)CC3)ccc21 | 25.7
CCn1c(C)nc2cc(-c3nc4n(n3)Cc3ccccc3-4)ccc21 | 95.7*
Cc1nnc(NC(=O)c2ccc(S(=O)(=O)N(C)Cc3ccccc3)cc2)o1 | 22.2
COc1ccc(-c2noc(CCCOc3ccccc3)n2)cc1OC | 11.3
COc1ccc(CN/C=C2\CCCCC2=O)cc1 | 0.5
O=C(CN1CCN(CC(=O)Nc2ccccn2)CC1)Nc1ccccn1 | 7.9
CC(C)NCC(O)Cn1c2c(c3ccccc31)CCc1c-2cnn1-c1ccccc1 (stereo not given) | 52.5*
SMILES | SF-1 inh
CCC(CC)c1nc(NCCC(=O)O)c2ccccc2n1 | 6.1
COC(=O)COc1ccc(S(=O)(=O)NCc2ccncc2)cc1 | 17.3
CCOC(=O)c1c(C)nc(-c2ccccc2)nc1N | -58.5
Nc1c(C(=O)NC2CCCC2)sc2nc(-c3cccs3)ccc12 | -59.7
COc1ccccc1NC(=O)c1cnc2n(c1=O)CCS2 | -28.7
O=S(=O)(NCc1ccncc1)c1ccc(Br)s1 | 82.9*
COCCCNC(=O)CCN1C(=O)COc2ccccc21 | 8.9
CCCCN(CCCC)S(=O)(=O)c1ccc(C(=O)Nc2nnc(CSC)o2)cc1 | 55.2*
CCN(CC)c1ccc2c(c1)OC(N)=C(C#N)C2c1cccnc1 (stereo not given) | 64.6*
Cc1cc(C(=O)Nc2sc3c(c2C#N)CCC3)no1 | -115.6
c1cc(CNc2ccc3c(c2)OCO3)ccn1 | -6.9
CCCCOc1ccc(S(=O)(=O)Nc2cccnc2)cc1 | 49.3*
Cc1nnc(SCC(=O)N2c3ccccc3CC2C)s1 (stereo not given) | 6.4
COC(=O)C1=C(CN2CCN(C)CC2)NC(=O)NC1c1cc(C)ccc1C (stereo not given) | 3.3
CCCc1nnc(NC(=O)CN2C(=O)C3C4C=CC(C4)C3C2=O)s1 (stereo not given) | -17.8
c1ccc(-n2ncc3c(NC4CCCCCC4)ncnc32)cc1 | -90.9
COc1ccc2c(c1)c(C(=O)CNc1nc(C)cs1)c(C)n2C | 6.2
O=C(CN1C(=O)C2CC=C(Cl)CC2C1=O)N1CCOCC1 (stereo not given) | 2.4
c1ccc(-n2c(Cc3cn4ccsc4n3)nnc2N2CCOCC2)cc1 | -5.9
CCS(=O)(=O)N1CCCC(C(=O)NC2CCC(C)CC2)C1 (stereo not given) | -18.2
CC(=O)N1CCN(c2ccc(Oc3nc(-c4ccccc4)nc4ccccc34)cc2)CC1 | -12.3
CCOC(=O)C1=Nc2ccccc2C1=[N+]=[N-] | 83.6*
Cc1cc(NS(=O)(=O)c2ccccc2)n(-c2ccccc2)n1 | 1.2
COc1ccc2cc(CCNC(=O)C3CC3)c(=O)[nH]c2c1 | -4.6
O=C(Cn1nc(-c2ccc(Cl)cc2)ccc1=O)NCCN1CCOCC1 | 2.9
SMILES | SF-1 inh
C(=N\n1cnnc1SCc1ccccc1)/c1ccco1 | 9.6
CN(C(=O)c1cnc2n(c1=O)CCS2)C1CCCCC1 | -1.4
COc1ccc(CCCc2nnc(SCC(=O)Nc3nccs3)n2C)cc1C | -0.9
COC(=O)C1=C(CN2CCCc3ccccc32)NC(=O)NC1c1ccc(F)cc1 (stereo not given) | 74.8*
COc1ccc2c(c1)sc1nc(-c3ccccc3)cn12 | 89.3*
Fc1ccc(-c2nnc(NC3=NCCCCC3)o2)cc1 | 62.5*
Cc1ccc2c(c1)NC(=O)C(CC(=O)NCCCN1CCN(c3cc(Cl)ccc3C)CC1)O2 (stereo not given) | 13.1
O=S(=O)(Nc1cccc2ncccc12)c1cccs1 | 95.7*
O=S(=O)(NCCc1cn2ccccc2n1)c1cccs1 | -18.5
Cc1nc2sc(C(c3ccco3)N3CCC(Cc4ccccc4)CC3)c(O)n2n1 (stereo not given) | -11.6
